Source: PubChem BioAssay (NCATS)
Inconclusive results are not listed. A call without a number means that no potency is given here. Values without a mark were called inactive. Active and inactive are the calls of the source. Calls follow the shape of the dose curve; as a rule, active = well fitted curve in the direction sought with a large enough effect; inconclusive = small, poorly fitted or top-dose-only effect, or another doubt; inactive = no such curve, though single readings can be large; an effect the other way counts as inactive or inconclusive.

How the values were obtained:
[1] = P-glycoprotein substrates identified in KB-3-1 adenocarcinoma cell line, qHTS therapeutic library screen (AID 1346986); also: nearly all actives have a fitted effect of over 60% in size
In short: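 Using luminescence to quantify ATP, parental and P-gp-overexpressing KB cells were compared after 72 h compound titration. KB-8-5-11 was also run with the P-gp inhibitor tariquidar.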

[2] = P-glycoprotein substrates identified in KB-8-5-11 adenocarcinoma cell line, qHTS therapeutic library screen (AID 1346987); also: nearly all actives have a fitted effect of over 65% in size; as to activity change, negative = cytotoxicity: series mostly up to about 44 µM
In short: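 In this qHTS, P-gp-rich KB-8-5-11 cells received library compounds across a concentration range. Viability was quantified by luminescence after 72 h at 37 degree C.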

Structure (SMILES)	Potency [1]	Potency [2]	outcome [1]	activity change, negative = cytotoxicity [2]
COc1cc2c(c(OC)c1CC=C(C)C)C[C@H](c1ccc(O)cc1O)CO2	inactive	inactive		
CC12CCC3c4ccc(O)cc4CCC3C1CC(OC1OC(C(=O)O)C(O)C(O)C1O)C2O (stereo not given)	inactive	inactive		
C=C1CC23CC1CCC2C12OC(=O)C(C)(CCC1O)C2C3C(=O)O (stereo not given)	inactive	inactive		
C=C1C(=O)OC2CC(C)=C(C(C)CCCO)C(O)C12 (stereo not given)	inactive	inactive		
CC1CCC2C(C)(C)[C@@H](O)CC[C@]2(C)C12Cc1c(O)cc3c(c1O2)CN(C(CCC(=O)O)C(=O)O)C3=O (stereo not given in full)	inactive	inactive		
CC1OC(OC2C(C)OC(OC3C(OC(=O)C45CCC(C)(C)CC4C4=CCC6C7(C)CCC(OC8OC(C(=O)O)C(O)C(O)C8OC8OC(CO)C(O)C(OC9OC(C)C(O)C(O)C9O)C8O)C(C)(CO)C7CCC6(C)C4(C)CC5)OC(CO)C(O)C3O)C(O)C2O)C(O)C(O)C1O (stereo not given)			inactive [at 9.29 µM]	1.71% [at 9.29 µM]
C=C1CC[C@@H]2[C@@](C)(CO[C@@H]3O[C@H](CO)C(O)[C@H](O)C3O)[C@H](O)CC[C@@]2(C)[C@@H]1CC/C(C)=C/CO (stereo not given in full)			inactive [at 9.29 µM]	5.95% [at 9.29 µM]
COc1c(C)c(OCC(O)C(C)(C)O)cc2c1COC2=O (stereo not given)	inactive	inactive		
CCC(C)/C=C(C)/C=C/c1cc2c(cn1)C(=O)C(C)(OC(C)=O)C(O)=C2Cl (stereo not given)	inactive	inactive		
CC(C)C(=O)OC[C@H]1O[C@H](O[C@H]2O[C@H](CO)[C@@H](O)[C@H](O)[C@H]2O)[C@H](O)[C@@H](O)[C@@H]1O	inactive	inactive		
